Bioassay records as filed in PubChem.
Rows were chosen to be rich in hits. Some 6.8% of all compounds tested hit in one or more screens of this group.
Pf Dd2 inh – inhibitors of Plasmodium falciparum Dd2 growth. P. falciparum Dd2 growth, SYBR Green, 72 h; hits give low values. activity change, % at 10 µM. hit rate 2.3% among 94,000; in the data active = activity change below about -80%
C diff growth – blocks growth of Clostridium difficile; growth activity, negative = inhibition, % at 16 µg/mL (by protocol); hit rate 0.25% among 86,000; Clostridium difficile clinical isolate growth, OD600, 24 h; hits give low values;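 active = mean growth activity at or below -80% and every replicate also at or below -80%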
T cruzi growth – blocks T. cruzi growth in NIH3T3 culture; T. cruzi beta-gal in NIH3T3, GalScreen luminescence, 90 h; inhibition, % at 8.34 µM; hit rate 5.9% among 77,000;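 active = mean inhibition above about 93%, with at least 55% of replicates each passing it, limit read from the data, passing the limit was not always enough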
Large screens that a line does not name were inactive.

CCN(C[C@H]1[C@H](c2ccc(-c3cccnc3)cc2)[C@@H](CO)N1C(C)=O)C(C)=O	none
CO[C@@H]1CN(C)C(=O)c2cc(NC(C)=O)ccc2OC[C@H](C)N(CC2CCCCC2)C[C@H]1C	none
Cn1cnc(S(=O)(=O)N2CC[C@@H]3[C@H](CO)Nc4ccc(C#Cc5ccc(F)cc5)cc4[C@@H]32)c1	none
C[C@@H]1CN([C@H](C)CO)C(=O)c2cccc(NC(=O)CCCCCC(=O)Nc3ccccc3N)c2O[C@@H]1CN(C)C(=O)Nc1ccc(C(F)(F)F)cc1	Pf Dd2 inh -88 (no result: T cruzi growth)
C[C@@H]1CN([C@H](C)CO)C(=O)c2cc(NC(=O)Nc3cccc4ccccc34)ccc2O[C@@H](C)CCCCO[C@@H]1CN(C)CC1CCCCC1	Pf Dd2 inh -88
COc1ccc2c3c([nH]c2c1)[C@@H](CO)N(Cc1ccccc1F)CC31CN(CC2CC2)C1	none (no result: T cruzi growth)
CCCC(=O)N1CCC2(CC1)CN(Cc1ccc(Cl)cc1)[C@H](CO)c1[nH]c3cc(OC)ccc3c12	Pf Dd2 inh -85 (no result: T cruzi growth)
C[C@@H]1CN([C@H](C)CO)S(=O)(=O)c2ccc(C3=CCCC3)cc2O[C@@H]1CN(C)Cc1ccccn1	none (no result: T cruzi growth)
O=C([C@@H]1[C@@H](CO)[C@@H]2Cn3c(cccc3=O)[C@H]1N2C(=O)CC1CC1)N1CCc2ccccc2C1	none (no result: T cruzi growth)
CNC[C@H]1Oc2ccc(NS(=O)(=O)c3cn(C)cn3)cc2CC(=O)N([C@@H](C)CO)C[C@@H]1C	none
C[C@@H]1CCCCO[C@@H](CN(C)C(=O)Nc2ccc(F)cc2)[C@H](C)CN([C@@H](C)CO)C(=O)c2cc(NC(=O)Nc3ccccc3)ccc2O1	none
COc1ccc(NC(=O)Nc2ccc3c(c2)C(=O)N([C@H](C)CO)C[C@@H](C)[C@H](CN(C)S(=O)(=O)c2c(C)noc2C)OCCCC[C@@H](C)O3)cc1	Pf Dd2 inh -81
CCCc1cn(CC[C@@H]2CC[C@@H](NS(=O)(=O)c3ccc(-c4ccccc4)cc3)[C@H](CO)O2)nn1	Pf Dd2 inh -93
C[C@H]1CN([C@@H](C)CO)C(=O)c2cccc(NC(=O)NC3CCCCC3)c2O[C@H]1CN(C)C(=O)Nc1cccc2ccccc12	none
N#C[C@H]1[C@@H](c2ccccc2)[C@@H](CO)N1C(=O)c1ccccc1F	none
CCC(=O)N1CCC2(CC1)CN(Cc1ccc(Cl)cc1)[C@H](CO)c1[nH]c3cc(OC)ccc3c12	Pf Dd2 inh -88 (no result: T cruzi growth)
CO[C@H]1CN(C)C(=O)c2ccc(NS(=O)(=O)c3cn(C)cn3)cc2OC[C@H](C)N(C)C[C@@H]1C	none (no result: T cruzi growth)
N#C[C@@H]1[C@H](c2ccc(-c3cccnc3)cc2)[C@H](CO)N1C(=O)C1CCC1	none
C[C@H](CO)N1C[C@H](C)[C@H](CN(C)S(=O)(=O)c2cccs2)Oc2ccc(NS(C)(=O)=O)cc2C1=O	none (no result: C diff growth)
CC(C)C#Cc1ccc2c(c1)O[C@H](CN(C)C)[C@@H](C)CN([C@@H](C)CO)S2(=O)=O	none (no result: T cruzi growth)
C[C@H]1CN([C@@H](C)CO)C(=O)Cc2cc(NC(=O)c3ccncc3)ccc2O[C@H]1CN(C)Cc1ccc(C(=O)Nc2ccccc2N)cc1	none
C[C@@H]1CN([C@@H](C)CO)C(=O)c2c(c3ccccc3n2C)-c2ccccc2CO[C@@H]1CN(C)C(=O)Nc1ccc(-c2ccccc2)cc1	Pf Dd2 inh -88.0 (no result: T cruzi growth)
COc1ccc2c3c([nH]c2c1)[C@H](CO)N(Cc1cc(F)ccc1F)CC31CCN(C(=O)C2CCC2)CC1	Pf Dd2 inh -88.4 (no result: T cruzi growth)
C[C@@H]1CN([C@H](C)CO)C(=O)c2cccc(NC(=O)c3ccc(-c4nccs4)cc3)c2O[C@@H]1CN(C)Cc1ccc(C(=O)Nc2ccccc2N)cc1	Pf Dd2 inh -91
C[C@@H]1CN([C@@H](C)CO)C(=O)c2cc(NC(=O)Cc3ccccc3)ccc2O[C@@H](C)CCCCO[C@H]1CN(C)Cc1ccc2c(c1)OCO2	Pf Dd2 inh inconclusive
Cc1ccc(S(=O)(=O)N2C[C@@H](O)COC[C@@H]3O[C@@H](CC(=O)NCCN4CCCCC4)CC[C@H]32)cc1	none (no result: C diff growth)
COc1ccc(NC(=O)N[C@H]2CC[C@H](CCNC(=O)Nc3cc(F)ccc3F)O[C@@H]2CO)cc1	none
CN(C)Cc1cn(CC[C@@H]2CC[C@H](NS(=O)(=O)c3ccc(-c4ccccc4)cc3)[C@H](CO)O2)nn1	none (no result: C diff growth)
COc1cccc(S(=O)(=O)Nc2ccc3c(c2)[C@H]2C[C@@H](CC(=O)N(C)C)O[C@H](CO)[C@H]2O3)c1	none
CO[C@@H]1CN(C)C(=O)c2cc(NC(C)=O)ccc2OC[C@H](C)N(C(=O)C2CCOCC2)C[C@H]1C	none (no result: C diff growth, T cruzi growth)
C[C@@H]1CN([C@@H](C)CO)C(=O)c2cc(NC(=O)Nc3ccccc3)ccc2O[C@@H](C)CCCCO[C@@H]1CN(C)C(=O)C1CCCCC1	Pf Dd2 inh -84
CC(C)C#Cc1ccc2c(c1)O[C@H](CN(C)C(=O)Nc1ccccc1)[C@H](C)CN([C@@H](C)CO)S2(=O)=O	none (no result: T cruzi growth)
C[C@@H]1CN([C@@H](C)CO)C(=O)Cc2cc(NC(=O)Nc3ccccc3)ccc2O[C@H]1CN(C)CC1CC1	Pf Dd2 inh -86.7
C/C=C/c1ccccc1[C@@H]1[C@H](C#N)N(c2ncc(CC)s2)[C@H]1CO	none (no result: T cruzi growth)
C[C@H]1CN([C@@H](C)CO)C(=O)c2cccc(NC(=O)CCCCCC(=O)Nc3ccccc3N)c2O[C@@H]1CN(C)C(=O)Nc1cccc2ccccc12	none (no result: T cruzi growth)
C[C@@H]1CN([C@H](C)CO)C(=O)c2cccc(NC(=O)CCCCCC(=O)Nc3ccccc3N)c2O[C@@H]1CN(C)S(=O)(=O)c1cccs1	Pf Dd2 inh -84.2 (no result: T cruzi growth)
CNC(=O)C[C@H]1CC[C@H]2[C@@H](COc3ccc(NC(=O)c4ccccc4OC)cc3C(=O)N2C)O1	none
CCC(=O)N(C)C[C@@H]1Oc2ncc(-c3ccccc3C)cc2C(=O)N([C@@H](C)CO)C[C@@H]1C	none
O=C(CC1CC1)N1CC[C@H]2[C@H](CO)Nc3ccc(-c4cccc(F)c4)cc3[C@H]21	none
C[C@H]1CN([C@@H](C)CO)C(=O)c2cc(NC(=O)CCCN(C)C)ccc2O[C@@H]1CN(C)C(=O)Nc1cccc2ccccc12	none
C[C@H](CO)N1C[C@H](C)[C@H](CN(C)C)Oc2ccc(NC(=O)C3CCCCC3)cc2CC1=O	none
C[C@@H]1CN([C@@H](C)CO)C(=O)c2cccc(N(C)C)c2O[C@@H]1CN(C)C(=O)Nc1cccc2ccccc12	Pf Dd2 inh -83
C[C@H]1CCCCO[C@H](CN(C)Cc2ccc3c(c2)OCO3)[C@@H](C)CN([C@@H](C)CO)C(=O)c2cc(NC(=O)c3ccccc3)ccc2O1	none (no result: T cruzi growth)
C[C@@H]1CCCCO[C@@H](CN(C)CC2CC2)[C@H](C)CN([C@H](C)CO)C(=O)c2cc(NC(=O)Nc3cccc4ccccc34)ccc2O1	none
C[C@H](CO)N1C[C@H](C)[C@H](CN(C)C(=O)Nc2ccc(C(F)(F)F)cc2)Oc2ccc(NS(C)(=O)=O)cc2C1=O	none
C[C@@H]1CN([C@@H](C)CO)C(=O)c2cc(NC(=O)CCC(F)(F)F)ccc2O[C@@H](C)CCCCO[C@@H]1CN(C)C(=O)Nc1cccc2ccccc12	Pf Dd2 inh -89
C[C@H](CO)N1C[C@H](C)[C@H](CN(C)C(=O)Nc2ccc(C(F)(F)F)cc2)Oc2c(NC(=O)CCCCCC(=O)Nc3ccccc3N)cccc2C1=O	Pf Dd2 inh -89 (no result: T cruzi growth)
C[C@@H]1CN([C@H](C)CO)C(=O)c2cccc(NC(=O)Nc3cccc4ccccc34)c2O[C@H]1CN(C)C(=O)Nc1ccc2c(c1)OCO2	none
CCCC#Cc1ccc([C@@H]2[C@@H](C#N)N(C(=O)C3CC3)[C@@H]2CO)cc1	none
